From ChEMBL document CHEMBL4513216, “Probing the Open Global Health Chemical Diversity Library for Multistage-Active Starting Points for Next-Generation Antimalarials” (ACS Infect Dis, 2020) come the findings set out here.

The structures appear in SMILES notation. In all, about 65,000 compounds went through this assay and about 2,100 (3.2%) showed an effect of 50% or more. The median lay at about -52%. What follows is part of a selection rich in strong results, with near analogues and random picks from the rest.

For the test, the system named is Plasmodium falciparum. Put plainly: Screen against P. falciparum Asexual Blood Stage (ABS), at 5uM. As to conditions: tested at 5 uM. The format is functional, Dd2.
Consider `C[C@H]1C[C@@H]2CCN(Cc3ccccn3)C[C@H]2O1`, for which the INHIBITION is listed as -59.7%.
In the case of `Cn1cc(C2=CCN(CCCC(=O)Nc3ccc(C#N)cc3)CC2)cn1` it was -69.1%; in that of `Cc1cccc(CN2CC3C[C@]3(NC(=O)c3ccoc3)C2)n1` (stereo partly drawn), -67.9%; in that of `Cc1cnc(N2CCOC3(CCCN(CC(=O)N(C)C)C3)C2)nc1` (stereo not drawn), -6.47%.
In the case of `COCCN1CCCC12CCN(Cc1cccnc1OC)CC2` it was -66.3%.
In the case of `CC(C)N1C(=O)C2(CCN(C)CC2)c2cc(F)ccc21` it was -10.7%.
Regarding `O=C(CN1C[C@@H]2CC[C@H]1CN(Cc1ccccn1)C2)Nc1ccccc1`, the INHIBITION is listed as 83.6%.
With `O=C(NC[C@H]1C[C@@H]2CCN1C[C@@H]2CN1CCCCC1)c1ccco1`, the INHIBITION is given as -92.2%.
In the case of `Cc1ccc(N2C[C@H]3CCN(Cc4ccncc4)C[C@H]3C2)nn1` it was -4.71%; in that of `CO[C@H]1CN(C(C)C)C[C@@H]1NC(=O)Nc1ccc(C(F)(F)F)cc1`, 71.5%.
In the case of `OCCCN1CCc2[nH]nc(C(c3ccccc3)c3ccccc3)c2C1` it was 73%; in that of `O=C1CCC2(CCN(Cc3ccc(F)cc3)CC2)N1CCN1CCCC1`, 84.6%; in that of `O=C(NCc1cccnc1)[C@H]1CN2CCC1C[C@@H]2Cn1cc(CO)nn1` (stereo partly drawn), -46.1%.
In the case of `O=C(C1CCCCC1)N1C[C@@H]2CCNC[C@@H]21` it was 9.5%; in that of `Cc1noc(C)c1CN1C[C@H]2CN(Cc3cccc(F)c3)C[C@H]2C1`, 55.4%.
As for `CN1CCC2(CC1)C(=O)N(C)c1ccc(F)cc12`, the INHIBITION was -95.4%.
As to `c1cnc(NC[C@@H]2CCC[C@@H]3CN(Cc4csnn4)C[C@@H]32)nc1`, the INHIBITION is 47.7%.
On to `Cc1nccn1CCCN1CCCC(c2ccccc2)C1` (stereo not drawn), for which the INHIBITION is listed as 77.8%.
`CC[C@@H]1N(Cc2ccccn2)CCC[C@]12CCC(=O)N2CCOC`: the INHIBITION is recorded as -116%.
Consider `CC(Cn1cccn1)NCc1csc(-c2ccsc2)n1` (stereo not drawn), for which the INHIBITION was -88.6%.
In the case of `COCCc1ncc(CN2CCCC(C(=O)c3ccccc3)C2)cn1` (stereo not drawn) it was -145%.
In the case of `COc1ccc(-c2n[nH]cc2C2SCC(=O)Nc3[nH]ncc32)cc1` (stereo not drawn) it was -21.3%; in that of `Clc1ccc(COCC2CCN(Cc3ccccn3)CC2)cc1`, 90.7%.
In the case of `Cn1cnc(S(=O)(=O)N2C[C@H]3CN(Cc4ccccn4)C[C@H]3C2)c1` it was -85.5%.
On to `Cc1ccc(OCc2occc2C(=O)N2CCCCC(N)C2)cc1` (stereo not drawn), for which the INHIBITION is 77.5%.
In the case of `Cc1cccnc1CC(C)N(C)Cc1cccs1` (stereo not drawn) it was 81.7%; in that of `Oc1ccc(Cl)cc1CNCc1cccc(C(F)(F)F)c1`, 89%.
In the case of `Cc1noc(C)c1CN1C[C@@H]2CN(C(=O)c3cnccn3)C[C@@H]2C1` it was -43.4%.
In the case of `COc1ccc(Cl)cc1CC(=O)N1CCN(CC(C)O)CC1` (stereo not drawn) it was -132%.
For the molecule `c1ccc(CN2C[C@H]3CCC[C@@]3(COCC3CC3)C2)nc1`, the INHIBITION was -64.4%.
In the case of `Cc1cc(CN2CCC(C3CCN(CCc4ccccc4)CC3)C2)[nH]n1` (stereo not drawn) it was 93.5%.
In the case of `Cc1ccc(-c2nc(CNC(C)CCO)[nH]c2-c2ccccn2)cc1` (stereo not drawn) it was 86%; in that of `Cc1cnn(CCCNCc2csc(COc3ccccc3)n2)c1`, 70.9%.
In the case of `c1ccc(NC[C@@H]2CCC[C@@H]3CN(Cc4nccs4)C[C@@H]32)nc1` it was 57.1%.
In the case of `CCCN(CCN(C)C)C(=O)Cc1cn2ccsc2n1`, the INHIBITION is recorded as -76.3%.
In the case of `CC[C@@H]1N(C)CCC[C@]12CCC(=O)N2Cc1ccncc1`, the INHIBITION is reported as 3.77%.
In the case of `CC1=C(CCN2C[C@H](O)[C@@H](N3CCOCC3)C2)C(C)(C)CCC1` it was 78.3%; in that of `CN(C)CCN1CCC2[C@@H]1CCN2Cc1ccc2c(c1)OCO2` (stereo partly drawn), 72.5%.
As to `Cc1nc(CC(=O)N2CCN(CCOc3ccccc3)CC2)cs1`, the INHIBITION is given as -22.5%.
Regarding `CCN1CCN(CC(O)c2cc(Cl)ccc2Cl)CC1` (stereo not drawn), the INHIBITION was found to be 77%.
Take `CNC(=O)c1ccc2c(c1)C1(CCN(CC3CC3)CC1)C(=O)N2`: the INHIBITION turned out to be -44.8%.
In the case of `Cc1occc1C(=O)N1CCN2C[C@H](Oc3cccnc3)C[C@H]2C1` it was -23.4%.
With `COCCN1C[C@@H]2[C@@H](OC)CCN(S(=O)(=O)c3cccnc3)[C@@H]2C1`, the INHIBITION is given as -22.8%.
In the case of `COCCO[C@@H]1C[C@H]2CN(C(=O)c3ccc(C)nc3)CCN2C1` it was -15.2%; in that of `CO[C@@H]1CCN(c2ncc(F)cn2)[C@@H]2CN(CC3CC3)C[C@@H]21`, 6.1%.
In the case of `Clc1cc(Cl)cc(CN2CCC(NCc3ncc[nH]3)CC2)c1` it was 84.7%; in that of `CCCc1nc(C(=O)N[C@H]2COC[C@@H]2N2CCN(C)CC2)cs1`, -49.3%; in that of `Cc1noc(C)c1CN1C[C@@H]2C[C@@H](C)O[C@@H]2C1`, -75.1%.
In the case of `Cc1nc(CN2CCCC2Cn2ccnc2C(C)C)nc2ccccc12` (stereo not drawn) it was 77.3%; in that of `Cc1cc(CN2C[C@H]3CCC[C@@]3(COCC3CCOCC3)C2)no1`, -91.9%.
For `CC(CNC(=O)c1cc(Cl)ccc1I)N1CCCC1` (stereo not drawn), the INHIBITION is recorded as 71.1%.
In the case of `Cn1ccc(CN2CCOCC23CCNCC3)n1` it was -75.7%; in that of `Cc1noc(C)c1CN1CC[C@H]2C[C@H](c3nccs3)O[C@@H]2C1`, -8.14%; in that of `COc1ccccc1COCC(O)CN1CC(n2cccn2)C1` (stereo not drawn), 78.9%.
In the case of `CC(C)NC(=O)[C@H]1C[C@H]2NCCO[C@@H]2C1` it was -33.9%.
In the case of `c1ccn2c(C3CCCN(c4ncnc5c4CCNC5)C3)nnc2c1` (stereo not drawn) it was 76.2%.
In the case of `FC(F)(F)c1nc(C2CCCNC2)no1` (stereo not drawn), the INHIBITION is -15.6%.
In the case of `COCCN1CCc2c(cnc(-c3ccoc3)c2C(=O)O)C1` it was -47.6%; in that of `COCc1cncc2c1CCN(Cc1cccs1)C2`, -1.55%.
In the case of `CN1CCCCC1c1cncc(Cl)n1` (stereo not drawn) it was -143%; in that of `CCn1c(C)nnc1CN(C)C1CCN(CCOc2ccccc2)C1` (stereo not drawn), -23.4%.
In the case of `Fc1cccc(CN2C[C@@H]3CN(Cc4ccccn4)C[C@@H]3C2)c1` it was 89.4%.
Consider `CC(C)[C@H](CO)Nc1nccc(-c2c[nH]nc2-c2ccncc2)n1`, for which the INHIBITION was 83.9%.
In the case of `Cc1ccc(N2CC[C@@H]3CN(Cc4c[nH]cn4)C[C@@H]3C2)nn1` it was -66.7%; in that of `O=C(c1cnccn1)N1CCN2C[C@H](Oc3cccnc3)C[C@H]2C1`, -106%; in that of `O=C(NCc1ccncc1)C1=NOC2(CCCNC2)C1` (stereo not drawn), -6.12%.
In the case of `O=C(c1ccco1)N1CCN2C[C@H](Oc3cncnc3)C[C@H]2C1` it was -20.6%; in that of `O=C1[C@@H]2CCN(Cc3ccoc3)C[C@@H]2OCCN1c1cccnc1`, 23.5%; in that of `Nc1nc2c(c(N3CCCC(c4nnc5ccccn45)C3)n1)CCNC2` (stereo not drawn), 84.8%.
In the case of `CCCN1CCN(C(=O)c2ccc(Cl)cn2)[C@H]2CS(=O)(=O)C[C@H]21` it was -54.2%; in that of `COc1ccccc1C1SCC(=O)Nc2c1c(=O)[nH]n2C1CCCCC1` (stereo not drawn), -98.6%.
`CN1CCN(C[C@H]2CN3CC[C@H]2C[C@@H]3CNC(=O)c2ccco2)CC1`: the INHIBITION is listed as -59.7%.
For the molecule `CN(C)CCN1CCC(NC2CSCCc3ccccc32)CC1` (stereo not drawn), the INHIBITION is 76.5%.
In the case of `c1cc(NC2CC3(CCN(Cc4cc[nH]n4)C3)C2)ncn1` (stereo not drawn) it was -152%.
For the molecule `CC(C)N1CCC2(CC1)C(=O)N(c1cccnc1)c1c(F)cccc12`, the INHIBITION was 49.8%.
In the case of `O=C1N(c2cncnc2)CCC12CCCN(Cc1cccnc1)C2` (stereo not drawn) it was -88.1%; in that of `CCC12CN3CC(CC)(CN(C1)C3c1[nH]c(=O)[nH]c(=O)c1C)C2=O` (stereo not drawn), -87.1%.
In the case of `Cc1cccc(CN(Cc2ccc(C)o2)C2CC(C)(C)NC(C)(C)C2)n1` it was 77.4%; in that of `CCN1CCN(S(=O)(=O)c2cc(Cl)c(Cl)cc2C)CC1`, 70.9%; in that of `COc1ncccc1CN1CCC2[C@H]1CCN2CCN(C)C` (stereo partly drawn), 53.9%.
As to `O=C(C1CC1)N1CCc2c(ncnc2N2CCN3CCCC3C2)C1` (stereo not drawn), the INHIBITION is listed as -21.1%.
For the molecule `CCCN1CCN(C(=O)c2ccnc(N)c2)[C@H]2CS(=O)(=O)C[C@H]21`, the INHIBITION was -88.3%.
Consider `CCOc1ccc(C2SCC(=O)Nc3c2c(=O)[nH]n3C(CC)CC)cc1` (stereo not drawn), for which the INHIBITION was -144%.
In the case of `Oc1cccc(CN2C[C@@H]3CC[C@H]2CN(Cc2cccnc2)C3)c1` it was -14.5%; in that of `CCC1CCCCN1Cc1ncc(C(C)(C)C)o1` (stereo not drawn), 71.2%.
`CCN1CC(c2ccccc2)CC2(CCN(Cc3ncc[nH]3)CC2)C1` (stereo not drawn): the INHIBITION is 88.1%.
In the case of `CCN1CCC2(CCC1=O)CN(c1ccnc(SC)n1)CCN2C` (stereo not drawn) it was -44.5%; in that of `NC1(c2nc(C(F)(F)F)cc(=O)[nH]2)CCCC1`, -131%; in that of `Cc1cc(C)nc(C2CCCNC2)n1` (stereo not drawn), -66.3%.
In the case of `CCC(=O)NCC(=O)NC(Cc1ccccc1)c1sccc1C` (stereo not drawn) it was 85.5%; in that of `Cc1nc(C2(NCc3ccc(C#N)cc3F)CCCCC2)no1`, -32.3%.
Take `O=C(N[C@@H]1CN[C@@H]2CCCO[C@@H]21)c1cscn1`: the INHIBITION is 14%.
In the case of `Cc1nc2c(c(NCc3nc4ccccc4s3)n1)CCNCC2` it was 71.3%; in that of `Cc1cc(CN2CC[C@H]3C[C@@H](c4nccs4)O[C@@H]3C2)no1`, -79.5%; in that of `c1ccc(NC[C@@H]2CCC[C@@H]3CN(c4ncccn4)C[C@@H]32)nc1`, 72.9%.
Take `Cc1nc(C2(NCc3cc(C#N)ccc3F)CCCCC2)no1`: the INHIBITION turned out to be -10.8%.
In the case of `Cc1nc2c(c(NCc3cc4ccccc4s3)n1)CCNCC2` it was 89.2%.
In the case of `COC(=O)N1C[C@@H]2CC[C@H]1CN(Cc1ccncc1)C2` it was -81.6%.
